Potency data for seven molecules are collected here from PubChem BioAssay (Tox21).

Several values for one entry are separate records, joined by “and”; a condition that tells them apart may be missing. Equal values may be shown once. Records with an inconclusive call do not appear. Activity calls are given as the source filed them. Unless noted, calls follow the shape of the full dose curve.

Test [1] can be described thus: Nuclear factor erythroid 2-related factor 2/antioxidant responsive element (Nrf2/ARE) small molecule agonists: luciferase reporter gene qHTS assay in human keratinocytes (AID 1919969). Also: nearly all actives have a fitted effect of over 35% in size. Also: potency is read from the fitted curve at half-maximal effect. A general note: Reporter assays use an easily measured gene product as a stand-in for the process of interest.
The target of test [2] is Gonadotropin-releasing hormone receptor (Homo sapiens) (UniProt P30968). The test is described as follows: Human gonadotropin-releasing hormone receptor (GnRHR) small molecule agonists, calcium flux assay in GnRHR-HEK293 cells (AID 1920063). Also: nearly all actives have a fitted effect of over 35% in size. An outline of the steps:
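Calcium-dye fluorescence, Ex/Em=480/540, recorded every 1 sec over 3 min after compound addition to GnRHR-HEK293 cells. Cells had been seeded 18 hours earlier and dye-loaded for 1 hour at 37 C. Fifteen concentrations, triplicates.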
Background: A change in cytosolic calcium serves as a functional read-out for many receptors and channels.

Test [3] addresses KiSS-1 receptor (Homo sapiens) (UniProt Q969F8). Nature of the test: Human kisspeptin (KISS1R) small molecule agonists, calcium flux assay in KISS1R-HEK293 cells (AID 1920064; active = well fitted activation curve with a large enough effect in the repeat runs). An outline of the steps: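 Calcium flux read-out: kinetic fluorescence at Ex/Em=480/540, 1 s intervals over 3 min, after pin-tool compound addition to dye-loaded KISS1R-HEK293 cells. Fifteen concentrations, triplicates.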

Test [4] can be described thus: G protein-coupled receptor (GPCR) small molecule agonists, calcium flux assay: HEK293 wild type cell line counter screen (AID 1920065). An outline of the steps:
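Agonist mode; 18 h seeding at 37 C, 1 h dye load at 37 C; compounds pinned from DMSO, ATP as positive control; kinetic fluorescence 480/540 nm, 3 min, 1 s reads; 15 concentrations, triplicate.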

Test [5] is described as follows: p53 small molecule agonists, cell-based qHTS assay with human liver microsomes (AID 1963577). An outline of the steps: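 In this qHTS, p53 response-element beta-lactamase cells receive test compound together with a microsome/NADPH activating system (0.5 mg/mL final each) and are incubated 16 h at 37 C before LiveBLAzer fluorescence detection.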
For orientation: Quantitative high-throughput screening tests each substance at several concentrations.

The nature of test [6]: p53 small molecule agonists, cell-based qHTS assay with rat liver microsomes (AID 1963578). An outline of the steps:
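Agonist mode in p53RE-bla reporter cells, with compounds co-incubated 16 h at 37 C alongside 0.5 mg/mL rat liver microsomes and 0.5 mg/mL NADPH (final), followed by a 2 h LiveBLAzer detection step.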

The nature of test [7]: p53 small molecule agonists, cell-based qHTS assay with rat liver microsomes: qHTS cell viability counter screen (AID 1963580). Also: nearly all actives have a fitted effect of over 45% in size. Summed up:
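After the beta-lactamase ratio was read, CellTiter-Glo was added to the same wells and luminescence measured at 30 min; cells had been treated 16 h at 37 C with compounds, rat liver microsomes and NADPH (0.5 mg/mL final each).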

Test [8] is described as follows: p53 small molecule agonists, cell-based qHTS assay: qHTS cell viability counter screen (AID 1963581). Also: nearly all actives have a fitted effect of over 45% in size. Summed up: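 Cytotoxicity read-out: ATP-based luminescence (CellTiter-Glo, 30 min RT) measured in the same wells as the p53 reporter assay, HCT-116 p53RE-bla cells, 16 h compound exposure at 37 C.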
Test [9] addresses 5-hydroxytryptamine receptor 2A (Homo sapiens) (UniProt P28223). Nature of the test: 5-hydroxytryptamine receptor 2A (HTR2A) small molecule antagonists, cell-based qHTS assay (AID 1963586). Also: nearly all actives have a fitted effect of over 45% in size. Summed up: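 CHO cells stably expressing human HTR2A were plated for 18 h at 37 C, then loaded with calcium dye for 1 h. Compounds were preincubated 5 min at room temperature before DOI (4 nM solution) was added. Kinetic fluorescence was read for 3 min.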

Test [10] has the same target. Nature of the test: 5-hydroxytryptamine receptor 2A (HTR2A) small molecule agonists, cell-based qHTS assay (AID 1963587). Also: nearly all actives have a fitted effect of over 30% in size. An outline of the steps: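 CHO cells stably expressing human HTR2A, plated 18 h, loaded with calcium dye 1 h at 37 C. Agonist mode: compounds added and intracellular calcium fluorescence recorded kinetically for 2 min at 1 sec intervals.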
Test [11] concerns the target Muscarinic acetylcholine receptor M1 (Homo sapiens) (UniProt P11229). The test is described as follows: Cholinergic receptor muscarinic 1 (CHRM1) small molecule antagonists, cell-based qHTS assay (AID 1963588). Also: nearly all actives have a fitted effect of over 40% in size. An outline of the steps: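 Compounds were tested at 15 concentrations in three independent runs. Dye-loaded CHRM1-CHO cells were exposed 5 min at room temperature before stimulation by acetylcholine added at 50nM. Intracellular calcium was read kinetically on FDSS for 3 min.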

Test [12] shares this target. The test is described as follows: Cholinergic receptor muscarinic 1 (CHRM1) small molecule agonists, cell-based qHTS assay (AID 1963589). Also: nearly all actives have a fitted effect of over 35% in size. Summed up: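 Calcium flux read-out: kinetic fluorescence at 1 sec intervals after pin-tool compound addition to dye-loaded CHRM1-CHO cells (human M1). Agonist mode; 15 concentrations tested in triplicate independent runs.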
Test [13] is described as follows: cAMP Responsive Elements (CRE) small molecule antagonists, cell-based qHTS assay (AID 1963591; active = well fitted inhibition curve with a large enough effect in the signal ratio in the repeat runs, not every such curve was filed as active; the % refers to the signal ratio). An outline of the steps:
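HEK293T CRE-bla; 18 h preincubation; compound pin-transfer; NKH477 0.25 uM final, 3 h, 37 C; LiveBLAzer FRET substrate 2 h RT.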

In test [14] the target is Beta-2 adrenergic receptor (Homo sapiens) (UniProt P07550). The test is described as follows: Adrenergic beta2 receptor (ADRB2) small molecule antagonists, cell-based qHTS assay (AID 1963592). Also: series mostly up to about 92 µM; nearly all actives have a fitted effect of over 50% in size. Summed up: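 Assay format: CHO-ADRB2 cells, 18-20hr seeding at 37C/5% CO2, then compound plus 1nM isoproterenol agonist mix for 0.5hr RT. Homogeneous time-resolved fluorescence cAMP detection after 1hr, expressed as 665/615 nm ratio.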
Chain of Beta-2 adrenergic receptor (Homo sapiens) (P07550 whole entry, looked up): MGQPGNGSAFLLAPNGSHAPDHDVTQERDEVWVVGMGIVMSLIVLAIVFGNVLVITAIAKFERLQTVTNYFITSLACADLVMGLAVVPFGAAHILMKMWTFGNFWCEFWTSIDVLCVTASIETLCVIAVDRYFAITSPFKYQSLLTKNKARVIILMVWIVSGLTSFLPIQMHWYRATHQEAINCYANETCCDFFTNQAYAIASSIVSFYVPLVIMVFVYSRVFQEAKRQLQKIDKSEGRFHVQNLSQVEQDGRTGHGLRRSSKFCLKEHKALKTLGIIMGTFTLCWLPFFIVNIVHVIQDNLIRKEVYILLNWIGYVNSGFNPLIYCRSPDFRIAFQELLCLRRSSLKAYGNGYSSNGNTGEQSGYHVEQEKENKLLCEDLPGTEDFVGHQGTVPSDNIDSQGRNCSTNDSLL

The target of test [15] is D(2) dopamine receptor (Homo sapiens) (UniProt P14416). Nature of the test: Dopamine D2 receptor (DRD2) small molecule agonists, cell-based qHTS assay (AID 1963594). Also: nearly all actives have a fitted effect of over 35% in size. An outline of the steps:
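HEK293 cells stably expressing human DRD2, pre-treated with PDE inhibitor Ro20-1724 (0.1 mM final) and compound 10 min at room temperature, then stimulated with NKH477 (200nM […]) for 30 min. cAMP read by HTRF (665/620 nm).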

Test [16] shares this target. The test is described as follows: Dopamine D2 receptor (DRD2) small molecule antagonists, cell-based qHTS assay (AID 1963595; active = well fitted inhibition curve with a large enough effect in the signal ratio in the repeat runs, with a control signal flat; the % refers to the signal ratio). An outline of the steps:
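HTRF cAMP read-out at 665 and 620 nm emission (340 nm excitation). Antagonist mode: compounds were tested against 12 nM quinpirole in DRD2-HEK293 cells, with 200 nM NKH477 raising cAMP and 0.1 mM Ro20-1724 blocking its breakdown.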

A short description of test [17]: p53 small molecule agonists, cell-based qHTS assay with human liver microsomes: qHTS cell viability counter screen (AID 1963579). Also: nearly all actives have a fitted effect of over 45% in size. Summed up:
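Metabolically activated exposure: compounds, human liver microsomes and NADPH (0.5 mg/mL final apiece) were added to p53RE-bla cells seeded 5 h earlier, left 16 h at 37 C, and then assessed for viability by CellTiter-Glo luminescence.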

Test [18] can be described thus: p53 small molecule agonists, cell-based qHTS assay (AID 1963582; active = well fitted activation curve with a large enough effect in the signal ratio in the repeat runs, not every such curve was filed as active; the % refers to the signal ratio; also: potency is read from the fitted curve at half-maximal effect). An outline of the steps:
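Fluorescence intensity read-out of a beta-lactamase reporter under a p53 response element. Cells were exposed to DMSO-dissolved compounds for 16 h at 37 C, then developed with FRET substrate for 2 h at RT.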

Test [19] in a line: cAMP Responsive Elements (CRE) small molecule agonists, cell-based qHTS assay (AID 1963590). Summed up:
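Beta-lactamase reporter readout: LiveBLAzer B/G FRET substrate, 2 h at room temperature, added after 3 h compound treatment of CRE-bla HEK 293T cells at 37 C/5% CO2.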

Test [20] deals with Beta-2 adrenergic receptor (Homo sapiens) (UniProt P07550). Nature of the test: Adrenergic beta2 receptor (ADRB2) small molecule agonists, cell-based qHTS assay (AID 1963593). Also: potency is read from the fitted curve at half-maximal effect.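 As to activation: CHO cells stably overexpressing human ADRB2.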 Summed up: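 CHO cells stably over-expressing ADRB2 were plated overnight at 37C, then dosed with compounds plus a stimulation mix containing 100uM IBMX and 25uM Ro-20-1724 for 0.5hr at room temperature. cAMP was measured by HTRF competition, 1hr.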

Chain of KiSS-1 receptor (Homo sapiens) (Q969F8 whole entry, looked up): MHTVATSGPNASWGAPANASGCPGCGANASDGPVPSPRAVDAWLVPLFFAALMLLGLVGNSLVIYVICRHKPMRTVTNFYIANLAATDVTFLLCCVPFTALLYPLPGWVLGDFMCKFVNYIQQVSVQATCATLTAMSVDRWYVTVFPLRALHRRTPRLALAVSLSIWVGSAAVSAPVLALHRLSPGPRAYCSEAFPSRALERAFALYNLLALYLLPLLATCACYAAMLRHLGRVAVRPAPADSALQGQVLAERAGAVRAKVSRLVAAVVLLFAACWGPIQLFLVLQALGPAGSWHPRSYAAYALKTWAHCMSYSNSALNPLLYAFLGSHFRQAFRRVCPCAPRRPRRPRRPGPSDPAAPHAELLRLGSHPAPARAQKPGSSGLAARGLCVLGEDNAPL
Chain of Muscarinic acetylcholine receptor M1 (Homo sapiens) (P11229 whole entry, looked up): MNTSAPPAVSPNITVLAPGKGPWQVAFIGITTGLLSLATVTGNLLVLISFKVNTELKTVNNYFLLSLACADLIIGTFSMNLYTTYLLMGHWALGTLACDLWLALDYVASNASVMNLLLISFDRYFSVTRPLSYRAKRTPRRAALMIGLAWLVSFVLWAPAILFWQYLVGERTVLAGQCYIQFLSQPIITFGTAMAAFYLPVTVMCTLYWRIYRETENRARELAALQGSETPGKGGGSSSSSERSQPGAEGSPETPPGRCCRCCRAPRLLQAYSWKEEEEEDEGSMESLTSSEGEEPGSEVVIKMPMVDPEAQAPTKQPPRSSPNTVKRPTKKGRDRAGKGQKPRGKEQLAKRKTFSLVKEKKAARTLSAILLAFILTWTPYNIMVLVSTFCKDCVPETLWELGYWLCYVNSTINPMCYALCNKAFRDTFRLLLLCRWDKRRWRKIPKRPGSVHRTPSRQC
Chain of Gonadotropin-releasing hormone receptor (Homo sapiens) (P30968 whole entry, looked up): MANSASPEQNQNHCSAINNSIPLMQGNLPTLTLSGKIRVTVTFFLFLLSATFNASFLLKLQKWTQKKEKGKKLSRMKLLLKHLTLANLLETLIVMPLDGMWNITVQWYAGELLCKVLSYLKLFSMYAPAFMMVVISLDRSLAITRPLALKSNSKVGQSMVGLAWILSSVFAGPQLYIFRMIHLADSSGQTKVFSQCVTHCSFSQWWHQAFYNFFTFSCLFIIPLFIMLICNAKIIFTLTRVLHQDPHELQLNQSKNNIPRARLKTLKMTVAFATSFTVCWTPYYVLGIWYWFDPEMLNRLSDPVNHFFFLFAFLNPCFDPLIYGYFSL
Chain of 5-hydroxytryptamine receptor 2A (Homo sapiens) (P28223 whole entry, looked up): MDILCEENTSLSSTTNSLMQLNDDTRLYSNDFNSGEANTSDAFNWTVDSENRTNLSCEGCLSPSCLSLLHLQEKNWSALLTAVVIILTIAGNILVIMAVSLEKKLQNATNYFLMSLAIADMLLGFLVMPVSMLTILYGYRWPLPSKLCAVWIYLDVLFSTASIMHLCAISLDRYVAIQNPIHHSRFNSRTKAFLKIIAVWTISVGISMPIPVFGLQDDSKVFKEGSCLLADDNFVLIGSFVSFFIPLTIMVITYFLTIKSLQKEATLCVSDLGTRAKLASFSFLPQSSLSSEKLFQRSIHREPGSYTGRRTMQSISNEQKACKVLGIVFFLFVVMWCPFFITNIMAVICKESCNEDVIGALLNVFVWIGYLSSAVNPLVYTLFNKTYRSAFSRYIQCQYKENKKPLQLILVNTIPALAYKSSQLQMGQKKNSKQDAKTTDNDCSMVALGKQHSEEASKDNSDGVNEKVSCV
Chain of D(2) dopamine receptor (Homo sapiens) (P14416 whole entry, looked up): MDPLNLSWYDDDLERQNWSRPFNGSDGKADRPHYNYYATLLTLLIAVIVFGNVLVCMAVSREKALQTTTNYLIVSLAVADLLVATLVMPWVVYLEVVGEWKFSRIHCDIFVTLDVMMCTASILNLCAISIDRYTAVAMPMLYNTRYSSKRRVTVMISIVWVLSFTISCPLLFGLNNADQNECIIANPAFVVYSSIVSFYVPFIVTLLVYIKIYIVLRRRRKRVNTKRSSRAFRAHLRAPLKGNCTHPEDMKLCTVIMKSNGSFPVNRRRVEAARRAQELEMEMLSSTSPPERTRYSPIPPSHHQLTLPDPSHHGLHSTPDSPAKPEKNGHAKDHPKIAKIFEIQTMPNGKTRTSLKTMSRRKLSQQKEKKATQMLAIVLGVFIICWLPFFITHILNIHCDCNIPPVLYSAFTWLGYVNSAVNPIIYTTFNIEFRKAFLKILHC

On to `Oc1cc(Cl)c(Cl)c(Cl)c1`, for which the Potency in test [1] is 65 µM (active). Besides, the Potency entry in test [2], in [3], in test [4], in test [5], in test [6] and in test [7] was “inactive” throughout. In addition, the Potency entry in test [8], in test [9], in [10], in [11], in [12] and in test [13] was “inactive” throughout. Moreover, the Potency entry in test [14], in test [15] and in test [16] was “inactive” throughout.
On to `CC(=O)/C=C/c1ccc2c(c1)OCO2`, for which the Potency in [1] is 61.4 µM (active); in test [18], 41 µM (active). Moreover, the Potency result in test [2], in test [3], in test [4], in [5], in [17] and in test [7] was “inactive” throughout. For the same molecule, the Potency result in test [8], in [9], in test [10], in test [12] and in test [15] was “inactive” each time.
Consider `Clc1ccc(Oc2ccccc2)cc1`, for which the Potency result in test [1], in test [2], in test [3], in test [4], in [5] and in test [6] was “inactive” each time. In addition, the Potency result in test [17], in test [8], in [18], in [11], in test [12] and in test [19] was “inactive” each time. For the same molecule, the Potency entry in test [13], in [20], in test [15] and in test [16] was “inactive” each time.
As for `CC(C)(C)c1cc(O)ccc1O`, the Potency in [1] was 24.3 µM (active) and 30.6 µM (active). Further, the Potency result in [2], in [3], in [4], in test [5], in [6] and in test [7] was “inactive” in each case. Moreover, the Potency result in test [18], in test [9], in [10], in test [11], in test [12] and in [19] was “inactive” in each case. The Potency result in test [13], in test [14] and in test [16] was “inactive” throughout.
Consider `ClC1=C(Cl)[C@]2(Cl)[C@@H]3[C@@H](Cl)[C@H]4O[C@H]4[C@@H]3C1(Cl)C2(Cl)Cl`, for which the Potency entry in test [1], in test [2], in [3], in [4], in [6] and in test [17] was “inactive” throughout. The Potency entry in [7], in [8], in test [9], in [10], in [11] and in test [12] was “inactive” throughout. Moreover, in test [20], the Potency is 61.1 µM (active).
Consider `C=C(C)CN(CC)c1c([N+](=O)[O-])cc(C(F)(F)F)cc1[N+](=O)[O-]`, for which, in test [1], the Potency was 54.5 µM (active). Moreover, the Potency result in test [2], in test [3], in test [4], in test [5], in test [17] and in test [7] was “inactive” each time. Besides, the Potency result in [8], in [18], in [9], in test [10], in test [11] and in test [12] was “inactive” each time. Further, the Potency entry in test [19], in test [13], in test [14] and in test [16] was “inactive” each time.
For `CCOc1cc(OP(=S)(OC)OC)nc(CC)n1`, the Potency entry in test [1], in [2], in [3], in test [4], in test [6] and in test [17] was “inactive” in each case. Also, the Potency result in test [7], in [8], in test [18], in test [9], in test [11] and in [12] was “inactive” in each case. Further, the Potency entry in test [19], in [13], in test [14], in test [20] and in test [15] was “inactive” throughout.
